Compound activity: PubChem, University of Kansas High Throughput Screening Laboratory
mHTT CaM bind: mutant huntingtin-calmodulin interaction inhibitors – biochemical, AlphaScreen, primary screen; hit rate 3.6% among 190,000; inhibition, % at 15 µM; P42858; AID 1671202, 2021; AlphaScreen His-mHTT/GST-CaM binding, luminescence
Target sequence (P42858 whole entry, looked up, change not shown): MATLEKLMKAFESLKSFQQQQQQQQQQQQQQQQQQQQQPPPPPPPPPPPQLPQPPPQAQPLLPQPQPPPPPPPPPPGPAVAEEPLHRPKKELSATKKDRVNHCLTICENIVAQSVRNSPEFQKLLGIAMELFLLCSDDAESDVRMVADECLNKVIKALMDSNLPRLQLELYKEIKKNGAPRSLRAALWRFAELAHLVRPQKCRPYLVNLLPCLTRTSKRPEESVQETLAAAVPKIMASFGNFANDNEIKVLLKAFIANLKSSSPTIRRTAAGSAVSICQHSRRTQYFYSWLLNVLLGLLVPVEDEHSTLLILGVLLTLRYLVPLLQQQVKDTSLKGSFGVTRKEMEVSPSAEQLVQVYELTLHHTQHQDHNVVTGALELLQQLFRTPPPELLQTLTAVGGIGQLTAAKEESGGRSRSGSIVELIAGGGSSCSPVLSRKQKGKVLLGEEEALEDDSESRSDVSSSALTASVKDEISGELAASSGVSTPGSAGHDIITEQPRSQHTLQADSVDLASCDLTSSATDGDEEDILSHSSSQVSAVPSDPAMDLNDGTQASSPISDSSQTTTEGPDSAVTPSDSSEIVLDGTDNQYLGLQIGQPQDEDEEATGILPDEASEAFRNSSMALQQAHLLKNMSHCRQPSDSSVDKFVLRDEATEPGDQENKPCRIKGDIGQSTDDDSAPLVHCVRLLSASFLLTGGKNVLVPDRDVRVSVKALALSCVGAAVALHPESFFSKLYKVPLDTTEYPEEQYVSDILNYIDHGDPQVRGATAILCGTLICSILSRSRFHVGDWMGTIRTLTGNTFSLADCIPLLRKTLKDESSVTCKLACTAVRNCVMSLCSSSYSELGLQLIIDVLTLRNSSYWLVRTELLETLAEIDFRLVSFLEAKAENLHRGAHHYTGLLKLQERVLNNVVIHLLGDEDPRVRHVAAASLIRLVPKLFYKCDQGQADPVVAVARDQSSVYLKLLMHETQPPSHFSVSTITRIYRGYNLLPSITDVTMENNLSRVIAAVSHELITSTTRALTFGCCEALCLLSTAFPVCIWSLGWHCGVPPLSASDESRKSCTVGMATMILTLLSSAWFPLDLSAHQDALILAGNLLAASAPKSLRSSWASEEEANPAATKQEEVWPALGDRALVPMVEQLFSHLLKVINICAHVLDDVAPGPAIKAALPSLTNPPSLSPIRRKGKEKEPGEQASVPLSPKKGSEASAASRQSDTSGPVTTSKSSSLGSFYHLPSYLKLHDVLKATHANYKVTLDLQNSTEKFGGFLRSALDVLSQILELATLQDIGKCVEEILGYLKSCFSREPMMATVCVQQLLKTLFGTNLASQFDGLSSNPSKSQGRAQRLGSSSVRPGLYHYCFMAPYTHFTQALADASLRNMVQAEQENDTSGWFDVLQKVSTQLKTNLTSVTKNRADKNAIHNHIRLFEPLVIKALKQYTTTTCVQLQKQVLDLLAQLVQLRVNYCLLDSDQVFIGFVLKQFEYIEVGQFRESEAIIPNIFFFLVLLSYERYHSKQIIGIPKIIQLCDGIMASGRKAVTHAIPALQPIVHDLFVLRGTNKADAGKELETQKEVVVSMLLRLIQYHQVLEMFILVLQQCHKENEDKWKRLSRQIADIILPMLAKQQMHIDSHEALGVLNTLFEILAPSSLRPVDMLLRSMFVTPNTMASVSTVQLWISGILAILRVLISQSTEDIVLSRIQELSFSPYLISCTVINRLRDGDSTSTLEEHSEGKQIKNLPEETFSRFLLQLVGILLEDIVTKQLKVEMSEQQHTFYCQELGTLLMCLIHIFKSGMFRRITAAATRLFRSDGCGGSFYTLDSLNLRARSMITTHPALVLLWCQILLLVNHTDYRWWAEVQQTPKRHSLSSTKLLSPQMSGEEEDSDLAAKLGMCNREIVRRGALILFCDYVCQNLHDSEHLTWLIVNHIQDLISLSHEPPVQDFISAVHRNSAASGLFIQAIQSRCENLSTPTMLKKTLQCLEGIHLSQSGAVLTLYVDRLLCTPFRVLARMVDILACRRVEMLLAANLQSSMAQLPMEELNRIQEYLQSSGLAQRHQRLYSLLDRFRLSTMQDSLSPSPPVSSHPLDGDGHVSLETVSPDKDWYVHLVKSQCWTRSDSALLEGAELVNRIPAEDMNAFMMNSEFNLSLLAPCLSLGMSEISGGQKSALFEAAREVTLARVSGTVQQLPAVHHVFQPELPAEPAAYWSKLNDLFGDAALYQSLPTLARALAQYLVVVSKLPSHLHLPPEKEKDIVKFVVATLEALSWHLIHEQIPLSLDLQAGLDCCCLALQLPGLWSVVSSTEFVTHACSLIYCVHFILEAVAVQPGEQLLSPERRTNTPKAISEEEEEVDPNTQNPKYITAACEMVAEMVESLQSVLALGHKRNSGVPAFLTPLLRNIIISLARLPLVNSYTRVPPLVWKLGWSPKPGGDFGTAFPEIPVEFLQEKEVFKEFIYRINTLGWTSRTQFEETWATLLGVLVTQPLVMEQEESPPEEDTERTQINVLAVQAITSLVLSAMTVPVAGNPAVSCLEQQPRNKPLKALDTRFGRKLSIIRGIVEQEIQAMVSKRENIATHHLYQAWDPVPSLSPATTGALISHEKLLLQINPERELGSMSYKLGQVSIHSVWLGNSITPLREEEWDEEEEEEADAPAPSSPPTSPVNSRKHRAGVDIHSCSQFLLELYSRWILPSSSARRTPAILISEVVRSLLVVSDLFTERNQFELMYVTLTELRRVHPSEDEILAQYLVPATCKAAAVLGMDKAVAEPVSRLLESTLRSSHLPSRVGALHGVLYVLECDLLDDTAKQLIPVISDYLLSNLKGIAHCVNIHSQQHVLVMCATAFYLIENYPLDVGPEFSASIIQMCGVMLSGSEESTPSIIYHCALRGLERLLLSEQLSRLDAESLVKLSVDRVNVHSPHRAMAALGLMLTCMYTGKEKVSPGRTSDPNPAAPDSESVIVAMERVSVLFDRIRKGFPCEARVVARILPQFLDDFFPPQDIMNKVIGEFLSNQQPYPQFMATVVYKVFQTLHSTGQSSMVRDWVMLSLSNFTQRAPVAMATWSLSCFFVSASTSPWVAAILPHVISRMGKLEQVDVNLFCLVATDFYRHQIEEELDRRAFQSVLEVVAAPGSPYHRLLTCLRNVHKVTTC
Pf apPOL inh: Pf-apPOL inhibitors, biochemical, fluorescence | Recombinant Pf-apPOL, molecular beacon fluorescence, 1.5 h | inhibition, % at 10 µM | hit rate 0.25% among 210,000 | AID 1794808, 2022
Large screens that a line does not name were inactive. The entries come from a sample that favours hits as a whole. No stated cut-off is given here; in the data, active means inhibition above about 50%; inactive means the rest.

Cc1ccc(C)c(S(=O)(=O)NCC(c2ccc(N(C)C)cc2)N2CCN(C)CC2)c1 (stereo unspecified)	none
O=C(COc1ccccc1)N1N=C(c2ccc(Br)cc2)CC1(O)C(F)(F)F (stereo unspecified)	none
CSc1ccc(N2CC(c3nnc(NC(=O)c4cccc(F)c4)o3)CC2=O)cc1 (stereo unspecified)	mHTT CaM bind 62.4
CCCCC[C@@H](C)N1C[C@H](COCc2ccccc2)Oc2cc(N3CC[C@H](O)C3)ccc2S1(=O)=O	mHTT CaM bind 78
Cc1nc(-c2ccncc2)nc2c1CCC(=O)N2CCN1CCCC1	Pf apPOL inh 56
Cc1cccc(OCC(=O)N2CCc3c(c(-c4nc(-c5ccc(F)cc5)no4)nn3C)C2)c1	none
CCCc1cc(C2CCCN2Cc2cc(Br)ccc2O)no1 (stereo unspecified)	none
CC12CCC3c4ccc(O)cc4CCC3C1CC(=Cc1ccccc1)C2O (stereo unspecified)	mHTT CaM bind 97
Cc1ccc(-n2nc3c(c2NC(=O)CCc2ccccc2)CS(=O)(=O)C3)cc1	none
CC1(C)CC2CC(C)(CN2c2nc(-c3ccc([N+](=O)[O-])cc3)nc3ccccc23)C1 (stereo unspecified)	none
Cc1[nH]c(C)c2c(=O)n(C)ncc12	none (no result: mHTT CaM bind)
Cc1nc2c(ccc3nc(NC(=O)c4ccc5c(c4)OCCO5)sc32)s1	mHTT CaM bind 69
CCOc1ccc(NC(=O)/C(C#N)=C/c2cc(C)n(-c3cccnc3)c2C)cc1	none
COc1cccc2ccc(C=C3Oc4cc(O)ccc4C3=O)nc12	Pf apPOL inh 62
Cc1c(Cl)cccc1NC(=O)c1ccc(Cl)cc1	none
CCc1ccccc1N=Cc1c(C(F)(F)F)[nH]n(-c2ccc([N+](=O)[O-])cc2)c1=O	none
COc1ccc(NC(=O)C2CC(c3ccc(OC)c(OC)c3)=NO2)cc1OC (stereo unspecified)	none
O=C(CSc1cn(Cc2ccc(Cl)cc2)c2ccccc12)Nc1ccc2c(c1)OCO2	mHTT CaM bind 64.0
O=C(CN1CCc2ccccc2C1C(=O)N1CCCCC1)NCc1ccc(Cl)cc1 (stereo unspecified)	none
COc1ccc2c(c1OC)C(=O)OC2Nc1ccc(F)c([N+](=O)[O-])c1 (stereo unspecified)	none
CCNc1cc(N2CCCC(CCC(=O)Nc3ccc(OC)cc3C)C2)ncn1 (stereo unspecified)	none
Clc1ccccc1-c1nc(COc2ccc3c(c2)OCO3)no1	none
Cc1cc(NS(=O)(=O)c2cccs2)n[nH]1	none (no result: mHTT CaM bind)
CC1=NN(C(=O)c2ccccc2)C(O)(c2ccc(Br)cc2)C1 (stereo unspecified)	none
Cc1nc(CC(=O)NC2CCc3[nH]c4c(Cl)cccc4c3C2)c(C)s1 (stereo unspecified)	mHTT CaM bind 95.4
CCc1ccc(CNC(=O)C(=O)Nc2ccccc2)cc1	none
CC1(C)CC(NCc2ccc(F)cc2)CCO1 (stereo unspecified)	none
COc1ccccc1C1CC(c2ccc(C)c(C)c2)=NN1C(=O)CN(C)C(C)=O (stereo unspecified)	mHTT CaM bind 65.6
CCn1ccc2oc(C)c(C(=O)N3CCC(C)CC3)c2c1=O	none
COc1ccccc1/C=C1\SC(=O)N(CN2CCCCC2)C1=O	none
O=C(Cc1cccs1)Nc1cnc(-c2ccccc2)nc1	mHTT CaM bind 51
COc1cc(C(=O)N2CCC(n3c(-c4ccoc4)nc4cccnc43)C2)ccc1C (stereo unspecified)	none
CCOc1c(O)ccc(C2Oc3ccccc3C3CC(c4cccs4)=NN32)c1[N+](=O)[O-] (stereo unspecified)	mHTT CaM bind 54.0
CC12CC(NC(=O)N1c1ccccc1)c1cc(Cl)ccc1O2 (stereo unspecified)	none
Cc1cc(O)c2c(c1)OC(=Cc1cccs1)C2=O	mHTT CaM bind 58.9
COc1cc(C2C(C#N)=C(N)Oc3n[nH]c(-c4cc(OC)c(OC)c(OC)c4)c32)ccc1O (stereo unspecified)	none
CCn1c2ccccc2c2cc(C3C(C#N)=C(N)Oc4n[nH]c(COC)c43)ccc21 (stereo unspecified)	mHTT CaM bind 65.0
O=C(Nc1cc([N+](=O)[O-])ccc1Cl)c1cnc2n(c1=O)CCS2	none
CCCCC(=O)NC(c1ccccc1Cl)c1ccc2cccnc2c1O (stereo unspecified)	mHTT CaM bind 99
Cc1ccc(Nc2nc(-c3ccc(F)cc3)cs2)cc1Cl	mHTT CaM bind 64
CC(=O)Nc1c2c(nn1-c1cccc(Cl)c1)CSC2	none
COc1ccc(/C=C/C(=O)Nc2nc3n(n2)C(c2ccccc2)C=C(c2ccccc2)N3)cc1 (stereo unspecified)	mHTT CaM bind 72.0
COc1cccc(CC(=O)N2CCc3c(c(C(=O)NCc4cccc(C)c4)nn3C)C2)c1	mHTT CaM bind 54
CCC(C)(C)OCC(O)CN1CC(C)CC(C)C1 (stereo unspecified)	none
CCOC(=O)N1CCC2(CC1)N=C(c1ccc(F)cc1)CC(c1cc(Cl)ccc1O)N2 (stereo unspecified)	none
CCC(CC)C(=O)N1CCC(COc2ccccc2C(=O)N2CCOCC2)CC1	none
O=C(Cc1ccccc1Cl)Nc1nnc(C2CC(=O)N(c3ccccc3)C2)o1 (stereo unspecified)	mHTT CaM bind 51
O=C(Nc1c2c(nn1-c1cccc(Cl)c1)CSC2)c1c(F)cccc1F	none
COCCNC(=O)c1cnn2c1NC(c1cccc(OC)c1)CC2C(F)(F)F (stereo unspecified)	none
CCc1ccc(C2=C/C(=C\c3ccc(C)o3)C(=O)O2)cc1	mHTT CaM bind 69
CC1C(=O)N(c2ccccc2Cl)CCN1C(=O)C1CC1 (stereo unspecified)	none
O=[N+]([O-])c1cccc(N2COc3ccc(Cl)cc3C2)c1	mHTT CaM bind 54
O=S(=O)(Nc1ccc(F)cc1)c1cccn2cnnc12	Pf apPOL inh 61.6
Cc1ccc(C2CCCN2C(=O)Cc2ccc(Cl)cc2)cc1 (stereo unspecified)	mHTT CaM bind 57.8
Cc1occc1C(=O)Nc1ccc(F)cc1F	none
Cc1cccc(N2CCN(C(=O)c3cn4c(n3)CN(CC(C)C)CC4)CC2)c1C	mHTT CaM bind 71
CC(C)Cn1c(=O)c2c(ncn2Cc2ccc(F)cc2)n(-c2ccccc2)c1=O	none
COc1cc(OC)c(OC)cc1CN1CCc2nc(Nc3ccc4c(c3)OCO4)ncc2C1	mHTT CaM bind 50
O=C(c1ccccc1)N1CCc2c(nc3cc(-c4ccccc4)[nH]n3c2=O)C1	Pf apPOL inh 51
COc1ccc(Br)cc1C=C1Oc2c(ccc(O)c2CN2CCN(CCO)CC2)C1=O	none
CCN1C(=O)Cc2ccccc2C1C(=O)NCc1ccco1 (stereo unspecified)	none
COc1ccc(S(=O)(=O)NCCSC(C)(C)C)cc1Br	none
CSCCC(C(=O)O)n1c(O)c(C2=c3cc(Br)ccc3=NC2=O)sc1=S (stereo unspecified)	mHTT CaM bind 51 (no result: Pf apPOL inh)
